Most compounds without a hit are left out; they make up all but 11% or so of the library.
Lmaj promast – reduces viability of Leishmania major promastigotes | inhibition, % at 10 µM | 9% of 200,000 active | AID 1063 | resazurin fluorescence viability; in the data active means inhibition above about 50%;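 further: promastigotes grown with compound for 44 hours at 28 °C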
Insulin prom inh – TRM-6 insulin promoter activity inhibition; TRM-6 cells (human fetal islet line), insulin promoter-eGFP reporter, imaging; reporter expression induced with tamoxifen; inhibition, % at 2 µM; 0.9% of 130,000 active; AID 1273;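 active means inhibition above the mean plus 3 SD, with well images judged a real hit on visual review, cut at about 60% in these data, passing the limit was not always enough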
WT yeast gro inh – growth inhibition of WT yeast, mitochondrial fusion screen; mitochondrial fusion phenotypic screen, WT strain; 2.1% of 190,000 active; AID 1362; inhibition, % at 10 µM; in the data active means inhibition above about 58%; tested in S. cerevisiae
Insulin prom up – MIN6 insulin promoter up-regulation | 0.3% of 190,000 active | MIN6 insulin promoter-GFP reporter, high-content imaging; hits give high values | z-score at 5 µM;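 active means z-score above 3 at 5 µM with at least 500 cells counted in the well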
Autophagy HCS – autophagy modulation, high-content screen; MEF GFP-LC3 puncta imaging; test concentration mostly 10 µM; calls only at 10 µM (by protocol); 0.98% of 190,000 active;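 active means percentage of spot-positive cells more than 3 SD above its plate mean, without a fluorescence outlier flag or 80% toxicity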;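 further: spot-positive cell cutoff set from DMSO-treated cells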
Active calls of the source: *; i = inactive; · = no result shown; + = active, no number.

SMILES	Lmaj promast	Insulin prom inh	WT yeast gro inh	Insulin prom up	Autophagy HCS
COc1cc(C(c2c(C)[nH][nH]c2=O)c2c(C)[nH][nH]c2=O)ccc1OCc1ccc([N+](=O)[O-])cc1	98*	·	-7	0.58	i
Cc1nn(C)c(C)c1CNC(=O)/C=C/c1ccccc1F	-6	71*	8	0.06	i
CCCCCCOC(=O)C(C#N)c1nc2ccccc2nc1N1CCCCC1 (centres undefined)	27	-14	35	0.69	i
COCC(C)N1CC(O)=C(c2nc(-c3ccc(Cl)cc3)cs2)C1=N (centres undefined)	46	·	5	-0.46	i
Cc1nn(Cc2ccccc2Cl)c2sc(C(=O)NC(C)(C)C)cc12	38	52	5	0.21	i
CSc1cccc(CN2CCN(Cc3ccccc3)C(CCO)C2)c1 (centres undefined)	84*	·	-12	0.04	i
N/C(=N\N=C\c1ccc2c(c1)OCO2)SC1CC(=O)N(c2ccc(C(=O)O)cc2)C1=O (centres undefined)	-3	·	-7	·	i
CC1CCCN(c2ccc([N+](=O)[O-])s2)C1 (centres undefined)	-7	-92	-1	0.2	i
N#C/C(=C/c1cn(-c2ccccc2)nc1-c1cccc(OCc2ccc(F)cc2)c1)C(=O)NCCCn1ccnc1	100*	-32	50	-0.46	i
COc1ccccc1NC(=O)C1=C(C)Nc2nc(-c3cccs3)nn2C1c1cccc(O)c1 (centres undefined)	10	·	2	-1.2	+
Cc1ccc(-n2c(C)cc(/C=N/NC(=O)c3ccncc3)c2C)cc1	-4	30	-6	0.03	i
CN(C)CCOc1ccccc1C(C)(C)C	-4	43	-14	·	i
CCS(=O)(=O)NCC(c1cccnc1)N1CCN(c2ccc(F)cc2)CC1 (centres undefined)	69*	-7	-8	-0.28	i
O=C(Cn1cc(/C=C\[N+](=O)[O-])c2ccccc21)Nc1ccccc1	·	·	·	-1.4	·
O=C(NCCCN1CCCCC1)c1ccc2c(=O)n(CCc3ccccc3)c(=O)[nH]c2c1	57*	·	5	-0.44	i
CC(C)N1C(=O)CCC1C(=O)NCc1cccs1 (centres undefined)	-7	0	-5	·	i
CC(C)n1c(C(O)c2ccc3c(c2)OCO3)nc2ccccc21 (centres undefined)	2	-21	3	0.25	i
CC(C)(C)c1cc(N)on1	-4	14	13	0.34	i
CN1CCN(C(=O)CSc2cc(=O)n(C)c3ccccc23)CC1	11	·	-3	·	i
CC1(c2ccccc2)CC(C)(C)N(C(=O)CSc2nnc(N)s2)c2ccccc21 (centres undefined)	15	26	15	-0.27	i
Cc1cccc(OCC(=O)NC2CCCc3ccccc32)c1C (centres undefined)	61*	-68	27	-0.47	i
COc1cc2c(C)nc3c(c(C)nn3-c3ccccc3)c2cc1OC	1	·	-2	-0.06	i
Cc1onc(-c2c(Cl)cccc2Cl)c1COC(=O)c1ccc(Cl)cc1[N+](=O)[O-]	·	·	·	0.31	·
Cc1ccc(OCC(O)Cn2c3ccccc3c3ccccc32)cc1 (centres undefined)	-2	3	47	0.02	i
Cn1c(SCC2CCCO2)nnc1-c1ccc([N+](=O)[O-])cc1 (centres undefined)	3	0	-7	0.15	i
SMILES	Lmaj promast	Insulin prom inh	WT yeast gro inh	Insulin prom up	Autophagy HCS
CC(=O)N1CCc2cc(S(=O)(=O)N3CCOCC3)ccc21	-3	6	-18	-0.82	i
CCOc1ccccc1N1C(=O)CC(Sc2n[nH]c(-c3ccccc3)n2)C1=O (centres undefined)	-4	·	-9	-0.02	i
CC(=O)Nc1ccc(S(=O)(=O)N2CCN(C)CC2)cc1	-8	59	64*	-0.17	i
CC(C)C(C)(C#N)NC(=O)CSc1nnc(C(F)(F)F)n1C (centres undefined)	-8	-11	-4	3*	i
c1ccc(CCn2nnnc2C(c2cccnc2)N2CCN(c3nc4ccccc4s3)CC2)cc1 (centres undefined)	100*	·	31	0.3	i
CC1CCCCN1C/C=C/c1ccccc1[N+](=O)[O-] (centres undefined)	85*	·	-16	-0.52	i
COc1ccc(N2CCN(C(=O)NCc3ccc(OC)c(Cl)c3)CC2)cc1	-4	·	-20	0.33	i
CCS(=O)(=O)NCC(c1cccnc1)N1CCN(c2ccccc2OC)CC1 (centres undefined)	23	-29	7	1.2	i
COc1cc(CNCCN2CCOCC2)ccc1OCc1ccc(Cl)cc1Cl	100*	·	-7	-0.3	i
COc1ccc(-c2cc(C(=O)N/N=C/c3sccc3C)c3ccccc3n2)c(OC)c1	79*	16	20	·	i
O=C(CN1CCN(CCN2C(=O)c3cccc4cccc(c34)C2=O)CC1)c1ccc(F)cc1	37	-28	19	1	i
COc1cc(C=C(C(C)=O)C(C)=O)ccc1O	63*	17	-10	·	i
CC(C)Oc1cccc(NC(=O)c2cnccc2C(F)(F)F)c1	·	·	·	0.7	·
Cn1c(NCC(O)CO)nc2c1c(=O)n(Cc1ccc(Cl)c(Cl)c1)c(=O)n2C (centres undefined)	73*	-5	2	-0.28	i
NC(=O)C1CCN(CCC(=O)Nc2ccc3c(c2)CCC3)CC1	80*	-393	-9	·	i
CC(C)NC(=O)NS(=O)(=O)c1cnccc1N1CCCCC1	-9	-69	1	·	i
CC1C/C(=C\c2cccnc2)C(=O)/C(=C/c2cccnc2)C1 (centres undefined)	100*	-8	55	-1.6	i
CCOC(=O)/C=C1\Nc2ccccc2OC1=O	64*	·	49	0.06	i
Nc1n[nH]c(CO)n1	·	·	·	-0.02	·
CC1=C(C(=O)OCCNC(=O)c2ccccc2O)C(c2ccccc2[N+](=O)[O-])C(C(=O)OCC2CCCO2)=C(C)N1 (centres undefined)	93*	-21	3	-1.7	i
CCn1cc(C(=O)NCCc2ccccc2)c(=O)c2cc(F)c(N3CCN(C)CC3)cc21	97*	8	62*	0.2	i
COCC(C)N=C1NN=C(c2cc(C)n(Cc3ccccc3Cl)c2C)CS1 (centres undefined)	64*	·	44	-0.65	i
O=C1OCC(CO)(CO)N=C1NNc1ccc(Cl)c(Cl)c1	100*	·	68	-0.47	i
CN1C(c2ccc(F)cc2)=CS/C1=C(/C#N)c1nnc(N2CCOCC2)n1-c1ccccc1	56*	0	2	-0.12	i
C=CCN1C(=O)/C(=C/c2ccc(N(C)C)cc2)S/C1=N\c1nnc(CC)s1	5	-163	-11	·	+
SMILES	Lmaj promast	Insulin prom inh	WT yeast gro inh	Insulin prom up	Autophagy HCS
COc1ccc(C(Nc2cc(C)ccn2)c2ccc3ccc(C)nc3c2O)cc1 (centres undefined)	·	·	·	-0.33	·
O=C(NCc1ccccc1)NC1(C(=O)Nc2ccc3c(c2)OCCO3)CCCCC1	-4	7	-6	0.4	i
Cn1c(=O)c2nnn(/N=C(\c3ccccc3)C3CC3)c2n(C)c1=O	76*	-3	7	1.1	i
CC(C)CCNC(=O)CN(C(=O)CCC(=O)Nc1ccccn1)c1ccc(F)c(Cl)c1	95*	·	-6	1.8	i
CN1CCN(Cc2ccc(Sc3ccc(Cl)cc3)c([N+](=O)[O-])c2)CC1	100*	·	86*	-0.83	i
Cc1cccc(-n2nc([N+](=O)[O-])c(=NCc3cccnc3)n2O)c1	82*	·	-19	0.16	i
O=c1cnn(-c2ccc(Cl)cc2Cl)c(-c2ccccc2)c1	92*	25	8	-0.34	i
COc1ccc(CC2(CO)CCN(C(C)COc3ccccc3)CC2)cc1 (centres undefined)	79*	13	-7	0.9	i

High-throughput results: PubChem, several laboratories
